The supplement of paper PMC11732987, “Enantioselective OTUD7B fragment discovery through chemoproteomics screening and high-throughput optimisation” (Communications Chemistry, 2025)

How the values were obtained:
Experiment in all cases: log2 ratio of Biotin-Ahx-Ub-VS probe labelling (fragment/DMSO); higher = less target engagement (more negative = stronger competition), active = hit call of the paper (q ≤ 0.05, log2 ratio ≤ -1)
Conditions in all cases: compound concentration: 200 uM; treatment time: 3 h
USP19 = target: T1, USP19 (UniProt O94966)
T1 sequence (whole entry): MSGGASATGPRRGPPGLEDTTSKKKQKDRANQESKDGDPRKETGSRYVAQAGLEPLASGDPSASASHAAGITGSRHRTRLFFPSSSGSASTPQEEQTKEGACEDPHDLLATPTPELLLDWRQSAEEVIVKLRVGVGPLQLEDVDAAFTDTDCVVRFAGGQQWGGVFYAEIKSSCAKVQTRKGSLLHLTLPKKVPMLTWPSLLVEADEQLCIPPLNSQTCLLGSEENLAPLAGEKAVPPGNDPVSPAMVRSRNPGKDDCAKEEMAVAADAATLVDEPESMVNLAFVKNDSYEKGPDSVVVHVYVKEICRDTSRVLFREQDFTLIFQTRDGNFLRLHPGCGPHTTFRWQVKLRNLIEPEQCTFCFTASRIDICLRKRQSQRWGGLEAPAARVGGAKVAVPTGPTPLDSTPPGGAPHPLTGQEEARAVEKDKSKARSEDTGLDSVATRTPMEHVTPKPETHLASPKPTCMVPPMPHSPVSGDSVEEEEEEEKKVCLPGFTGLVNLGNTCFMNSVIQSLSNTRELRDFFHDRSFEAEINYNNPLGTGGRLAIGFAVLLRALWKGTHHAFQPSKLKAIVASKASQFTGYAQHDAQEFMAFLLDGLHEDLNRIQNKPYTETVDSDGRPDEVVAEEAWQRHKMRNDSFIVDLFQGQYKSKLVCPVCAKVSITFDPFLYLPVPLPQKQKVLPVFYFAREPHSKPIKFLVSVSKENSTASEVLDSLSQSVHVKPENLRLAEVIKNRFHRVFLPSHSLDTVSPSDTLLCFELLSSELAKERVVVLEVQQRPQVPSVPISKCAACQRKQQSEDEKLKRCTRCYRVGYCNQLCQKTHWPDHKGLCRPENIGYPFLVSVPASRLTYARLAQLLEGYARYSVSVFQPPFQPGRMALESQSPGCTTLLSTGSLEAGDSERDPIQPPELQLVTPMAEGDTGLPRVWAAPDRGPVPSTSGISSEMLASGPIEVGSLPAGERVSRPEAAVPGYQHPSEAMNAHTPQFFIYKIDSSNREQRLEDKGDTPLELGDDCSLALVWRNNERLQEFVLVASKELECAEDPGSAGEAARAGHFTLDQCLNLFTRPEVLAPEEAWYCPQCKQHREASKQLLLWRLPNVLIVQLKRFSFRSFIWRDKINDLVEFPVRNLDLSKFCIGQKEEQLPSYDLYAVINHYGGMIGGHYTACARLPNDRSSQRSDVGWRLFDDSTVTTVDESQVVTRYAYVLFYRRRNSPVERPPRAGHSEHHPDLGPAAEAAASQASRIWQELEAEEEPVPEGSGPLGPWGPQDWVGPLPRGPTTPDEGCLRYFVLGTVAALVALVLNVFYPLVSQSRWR
How it was run: (§1)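 Average log2 ratios of fragment over vehicle were obtained by unpaired t-test from global-median-normalised Spectronaut label-free quantities. Proteins with ≥2 unique peptides were included. HEK293T lysate (495 µg per sample) was treated in triplicate with fragment at 200 µM or vehicle for 3 h, then with Biotin-Ahx-Ub-VS at 0.5 µM final for 1 h, and labelled DUBs were NeutrAvidin-enriched and run by diaPASEF LC-MS/MS.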

USP24 = USP24 (UniProt Q9UPU5)
Chain of USP24 (Q9UPU5 whole entry): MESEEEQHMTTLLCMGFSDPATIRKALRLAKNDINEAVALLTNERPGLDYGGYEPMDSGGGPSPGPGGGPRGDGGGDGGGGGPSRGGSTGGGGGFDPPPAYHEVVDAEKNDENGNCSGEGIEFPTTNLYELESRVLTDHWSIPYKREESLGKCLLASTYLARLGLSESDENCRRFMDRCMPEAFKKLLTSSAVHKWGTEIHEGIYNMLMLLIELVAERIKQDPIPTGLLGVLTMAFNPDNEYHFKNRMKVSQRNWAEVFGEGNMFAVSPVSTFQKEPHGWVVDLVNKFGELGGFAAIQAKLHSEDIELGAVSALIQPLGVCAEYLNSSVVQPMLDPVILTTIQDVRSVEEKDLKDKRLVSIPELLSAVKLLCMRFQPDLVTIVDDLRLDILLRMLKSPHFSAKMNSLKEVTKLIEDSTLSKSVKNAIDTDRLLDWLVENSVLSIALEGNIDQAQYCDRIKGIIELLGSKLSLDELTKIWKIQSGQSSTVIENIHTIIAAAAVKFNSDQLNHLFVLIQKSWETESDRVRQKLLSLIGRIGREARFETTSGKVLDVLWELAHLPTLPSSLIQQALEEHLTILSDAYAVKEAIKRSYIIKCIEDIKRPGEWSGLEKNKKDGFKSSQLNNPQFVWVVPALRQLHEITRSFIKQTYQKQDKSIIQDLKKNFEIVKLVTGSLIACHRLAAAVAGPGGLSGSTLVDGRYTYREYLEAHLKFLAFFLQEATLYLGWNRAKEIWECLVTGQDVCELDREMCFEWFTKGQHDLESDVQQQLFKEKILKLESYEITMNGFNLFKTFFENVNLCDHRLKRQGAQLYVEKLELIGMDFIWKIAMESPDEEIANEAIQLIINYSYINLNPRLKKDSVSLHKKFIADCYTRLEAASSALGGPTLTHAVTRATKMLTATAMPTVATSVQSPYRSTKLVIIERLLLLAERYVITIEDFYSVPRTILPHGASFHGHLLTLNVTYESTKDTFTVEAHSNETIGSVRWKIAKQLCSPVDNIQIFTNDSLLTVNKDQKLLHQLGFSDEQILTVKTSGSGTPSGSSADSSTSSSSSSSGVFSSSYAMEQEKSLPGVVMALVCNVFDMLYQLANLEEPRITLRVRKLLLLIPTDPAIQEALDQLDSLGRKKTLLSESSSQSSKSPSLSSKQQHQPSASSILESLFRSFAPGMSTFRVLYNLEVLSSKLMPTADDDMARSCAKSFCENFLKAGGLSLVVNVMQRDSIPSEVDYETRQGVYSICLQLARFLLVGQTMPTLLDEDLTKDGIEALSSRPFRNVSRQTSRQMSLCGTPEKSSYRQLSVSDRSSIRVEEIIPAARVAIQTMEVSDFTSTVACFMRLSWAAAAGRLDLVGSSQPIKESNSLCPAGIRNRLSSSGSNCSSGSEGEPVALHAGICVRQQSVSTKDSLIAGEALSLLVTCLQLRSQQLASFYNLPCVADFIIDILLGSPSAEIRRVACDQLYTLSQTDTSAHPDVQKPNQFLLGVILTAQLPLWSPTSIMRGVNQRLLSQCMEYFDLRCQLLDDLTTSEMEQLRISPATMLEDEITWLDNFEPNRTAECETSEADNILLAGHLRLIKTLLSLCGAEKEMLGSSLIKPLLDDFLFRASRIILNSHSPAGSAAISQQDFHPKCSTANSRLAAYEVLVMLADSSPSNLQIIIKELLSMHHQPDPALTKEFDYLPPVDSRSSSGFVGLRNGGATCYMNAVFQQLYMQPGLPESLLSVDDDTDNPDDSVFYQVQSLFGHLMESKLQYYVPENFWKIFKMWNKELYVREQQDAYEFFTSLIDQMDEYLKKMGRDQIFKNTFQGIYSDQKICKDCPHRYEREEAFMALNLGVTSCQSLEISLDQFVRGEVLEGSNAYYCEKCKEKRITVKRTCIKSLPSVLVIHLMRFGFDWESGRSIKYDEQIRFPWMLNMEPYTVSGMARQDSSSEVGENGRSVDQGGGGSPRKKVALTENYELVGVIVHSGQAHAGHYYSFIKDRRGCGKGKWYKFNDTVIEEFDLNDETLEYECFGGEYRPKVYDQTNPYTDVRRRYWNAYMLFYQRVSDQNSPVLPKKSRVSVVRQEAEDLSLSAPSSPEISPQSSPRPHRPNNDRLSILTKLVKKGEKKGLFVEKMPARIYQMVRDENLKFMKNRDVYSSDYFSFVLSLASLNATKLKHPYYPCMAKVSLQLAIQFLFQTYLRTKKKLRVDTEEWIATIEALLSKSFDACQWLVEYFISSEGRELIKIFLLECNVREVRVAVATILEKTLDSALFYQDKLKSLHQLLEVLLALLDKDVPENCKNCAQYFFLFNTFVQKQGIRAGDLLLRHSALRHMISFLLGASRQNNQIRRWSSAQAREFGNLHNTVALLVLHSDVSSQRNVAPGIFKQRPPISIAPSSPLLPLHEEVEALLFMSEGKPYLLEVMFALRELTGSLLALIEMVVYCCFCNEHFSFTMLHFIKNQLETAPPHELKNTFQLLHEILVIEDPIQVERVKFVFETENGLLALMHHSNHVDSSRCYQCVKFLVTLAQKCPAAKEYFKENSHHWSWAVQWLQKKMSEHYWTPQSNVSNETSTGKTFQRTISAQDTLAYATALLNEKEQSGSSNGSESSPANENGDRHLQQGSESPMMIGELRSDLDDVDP
How it was run: as §1

USP25 = target: T2, USP25 (UniProt Q9UHP3)
T2 sequence (whole entry): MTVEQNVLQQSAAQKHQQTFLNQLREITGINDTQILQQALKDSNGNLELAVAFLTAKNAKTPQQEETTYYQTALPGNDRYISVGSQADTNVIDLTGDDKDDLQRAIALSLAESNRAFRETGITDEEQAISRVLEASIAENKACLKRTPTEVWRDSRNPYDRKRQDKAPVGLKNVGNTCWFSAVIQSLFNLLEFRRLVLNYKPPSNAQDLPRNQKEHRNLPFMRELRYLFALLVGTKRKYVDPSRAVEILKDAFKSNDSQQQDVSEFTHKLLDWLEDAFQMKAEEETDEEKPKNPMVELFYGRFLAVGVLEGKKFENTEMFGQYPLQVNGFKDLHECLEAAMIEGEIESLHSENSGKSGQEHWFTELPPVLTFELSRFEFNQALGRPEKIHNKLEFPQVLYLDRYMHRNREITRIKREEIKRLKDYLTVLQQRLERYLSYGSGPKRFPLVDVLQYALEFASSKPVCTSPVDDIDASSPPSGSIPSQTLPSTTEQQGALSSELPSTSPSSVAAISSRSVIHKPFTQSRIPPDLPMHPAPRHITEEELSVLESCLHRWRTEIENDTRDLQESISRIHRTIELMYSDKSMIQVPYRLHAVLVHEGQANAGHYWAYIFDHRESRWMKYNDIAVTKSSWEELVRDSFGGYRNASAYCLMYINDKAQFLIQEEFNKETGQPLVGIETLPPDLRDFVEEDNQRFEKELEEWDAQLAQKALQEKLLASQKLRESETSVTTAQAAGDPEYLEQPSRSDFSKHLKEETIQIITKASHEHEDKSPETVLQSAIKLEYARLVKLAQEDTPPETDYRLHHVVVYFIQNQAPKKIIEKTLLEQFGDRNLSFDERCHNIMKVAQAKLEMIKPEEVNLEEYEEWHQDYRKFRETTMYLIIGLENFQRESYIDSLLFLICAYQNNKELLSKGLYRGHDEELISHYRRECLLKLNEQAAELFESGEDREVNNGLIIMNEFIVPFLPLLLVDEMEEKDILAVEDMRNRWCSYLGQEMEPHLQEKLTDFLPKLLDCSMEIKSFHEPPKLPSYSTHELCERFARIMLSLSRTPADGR
How it was run: as §1

USP28 = target: T3, USP28 (UniProt Q96RU2)
T3 sequence (whole entry): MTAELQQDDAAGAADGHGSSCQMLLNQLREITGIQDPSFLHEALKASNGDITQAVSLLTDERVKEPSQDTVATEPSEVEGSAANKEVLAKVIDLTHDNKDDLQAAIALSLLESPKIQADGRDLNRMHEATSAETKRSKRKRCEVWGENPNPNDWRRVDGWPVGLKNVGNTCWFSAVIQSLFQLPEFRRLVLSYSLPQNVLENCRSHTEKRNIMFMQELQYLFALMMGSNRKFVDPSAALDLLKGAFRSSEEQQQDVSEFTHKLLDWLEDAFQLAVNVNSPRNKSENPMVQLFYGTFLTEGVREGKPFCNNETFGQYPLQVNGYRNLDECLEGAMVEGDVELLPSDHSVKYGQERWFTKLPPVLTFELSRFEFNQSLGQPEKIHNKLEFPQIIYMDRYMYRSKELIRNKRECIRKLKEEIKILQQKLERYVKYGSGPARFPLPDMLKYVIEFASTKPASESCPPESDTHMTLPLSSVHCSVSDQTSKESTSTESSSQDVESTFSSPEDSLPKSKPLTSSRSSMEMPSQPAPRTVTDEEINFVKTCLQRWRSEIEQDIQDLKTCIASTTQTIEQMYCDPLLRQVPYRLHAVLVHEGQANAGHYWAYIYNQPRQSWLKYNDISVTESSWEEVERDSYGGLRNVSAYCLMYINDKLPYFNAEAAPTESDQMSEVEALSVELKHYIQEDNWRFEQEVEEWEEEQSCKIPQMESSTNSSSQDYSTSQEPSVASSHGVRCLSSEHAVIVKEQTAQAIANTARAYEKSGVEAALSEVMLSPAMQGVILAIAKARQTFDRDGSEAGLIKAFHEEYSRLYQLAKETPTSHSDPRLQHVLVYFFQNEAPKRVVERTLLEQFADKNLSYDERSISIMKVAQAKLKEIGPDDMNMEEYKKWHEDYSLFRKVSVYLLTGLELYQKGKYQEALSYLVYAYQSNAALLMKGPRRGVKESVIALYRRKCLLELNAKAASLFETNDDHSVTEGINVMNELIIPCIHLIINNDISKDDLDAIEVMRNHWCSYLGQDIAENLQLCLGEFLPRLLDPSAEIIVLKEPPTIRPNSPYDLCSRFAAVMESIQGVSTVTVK
How it was run: as §1

Measured: log2 ratio of Biotin-Ahx-Ub-VS probe labelling

Cc1cccc2nc(CCNC(=O)CCl)cn12.Cl
inactive: USP19 -0.242 | USP24 -0.429 | USP25 -0.267 | USP28 -0.53
